# In PubChem BioAssay (NCI):
# Where “and” joins values, the source holds several entries; their conditions need not be identical. Identical values can stand only once. The panel holds about 79,000 compounds, 15% with a hit somewhere; the sample as a whole holds those more often. Where a structure was tested more than once in an assay, its records may differ in their call. Calls of active or inactive are those of the source. Rule as the data show it: active = growth inhibition above about 70%; inactive = the rest.
# Columns and labels:
# [1] = NCI Yeast Anticancer Drug Screen. Data for the rad52 strain (AID 147);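 also: 0% = growth of vehicle-treated control cultures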; details: S. cerevisiae rad52 mutant growth inhibition, stronger effect = higher value
# Method in brief: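 Growth of repair-deficient yeast cells was compared between compound-treated and vehicle-treated cultures to give percent inhibition.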
# [2] = NCI Yeast Anticancer Drug Screen. Data for the wt1 strain (AID 149);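 also: 0% = growth of vehicle-treated wt1 cultures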; details: S. cerevisiae wt1 strain (SPY 50644) growth inhibition, stronger effect = higher value
# Method in brief: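 Yeast wt1 strain exposed to compounds; growth inhibition measured relative to vehicle-treated controls.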
# [3] = NCI Yeast Anticancer Drug Screen. Data for the rad50EPP+ strain (AID 151);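 also: 0% = growth of vehicle-treated control cultures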; details: S. cerevisiae rad50 mutant strain, stronger effect = higher value
# Method in brief: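 Measured: growth inhibition of rad50EPP+ yeast. Reference: vehicle-treated controls. Screen uses strains with defined genetic alterations in DNA damage repair or cell cycle control.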
# [4] = NCI Yeast Anticancer Drug Screen. Data for the mgt1 strain (AID 153); details: S. cerevisiae mgt1 mutant growth inhibition, stronger effect = higher value
# Method in brief: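 Compounds were applied to mgt1 mutant yeast, and growth was then compared against vehicle-treated control cultures to give percent inhibition.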
# [5] = NCI Yeast Anticancer Drug Screen. Data for the rad50 strain (AID 155);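 also: 0% = growth of vehicle-only cultures of the same strain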; details: S. cerevisiae rad50 strain growth inhibition, stronger effect = higher value
# Method in brief: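 Yeast carrying a defined DNA repair defect were exposed to test compounds, and growth was compared with vehicle-treated controls to give percent inhibition.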
# [6] = NCI Yeast Anticancer Drug Screen. Data for the mec2-1 strain (AID 157); details: S. cerevisiae mec2-1 strain, stronger effect = higher value
# Method in brief: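 Compounds were applied to mec2-1 yeast cells. Their growth was then compared with that of vehicle-treated cultures to give growth inhibition.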
# [7] = NCI Yeast Anticancer Drug Screen. Data for the sgs1 mgt1 strain (AID 161);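 also: 0% = growth of cultures given vehicle only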; details: S. cerevisiae sgs1 mgt1 strain, stronger effect = higher value
# Method in brief: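 Yeast cells carrying a defined DNA-repair defect were exposed to test compounds. Growth inhibition was measured relative to vehicle-treated controls.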
# [8] = NCI Yeast Anticancer Drug Screen. Data for the CLN2oe strain (AID 163);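 also: 0% = growth of vehicle-only control cultures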; details: S. cerevisiae CLN2oe strain, stronger effect = higher value
# Method in brief: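 Cells of an engineered yeast line with disturbed cell-cycle regulation are treated with compound. Inhibition of growth is then calculated relative to the vehicle-treated reference.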
# [9] = NCI Yeast Anticancer Drug Screen. Data for the cln2 rad14 strain (AID 165);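 also: 0% = growth equal to vehicle treated cultures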; details: S. cerevisiae cln2 rad14 strain, stronger effect = higher value
# Method in brief: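 Strain: cln2 rad14 yeast, altered in cell cycle control and DNA damage repair. Read-out: growth inhibition vs vehicle.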
# [10] = NCI Yeast Anticancer Drug Screen. Data for the bub3 strain (AID 167); details: S. cerevisiae bub3 mutant strain, stronger effect = higher value
# Method in brief: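 Compounds were applied to a genetically altered yeast strain carrying a cell-cycle control defect. Growth inhibition was scored against vehicle-treated controls.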
# [11] = NCI Yeast Anticancer Drug Screen. Data for the wt2 strain (AID 169);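 also: 0% = growth of vehicle-treated yeast cultures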; details: S. cerevisiae wt2 strain growth inhibition, stronger effect = higher value
# Method in brief: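 Growth of compound-treated yeast is measured and expressed as inhibition relative to vehicle-only controls.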
# [12] = NCI Yeast Anticancer Drug Screen. Data for the mlh1 strain (AID 171);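 also: 0% = growth of vehicle-treated control cultures of the same strain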; details: S. cerevisiae mlh1 strain growth inhibition, stronger effect = higher value
# Method in brief: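 Test agents were incubated with yeast bearing a defined DNA damage repair or cell cycle control alteration; values are growth inhibition normalised to vehicle-treated cultures.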
# [13] = NCI Yeast Anticancer Drug Screen. Data for the sgs1 strain (AID 173);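 also: 0% = growth of vehicle-only control cultures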; details: S. cerevisiae sgs1 mutant, stronger effect = higher value
# Method in brief: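 Strain with an altered DNA repair or cell cycle pathway exposed to compound. Growth then measured. Value = inhibition versus vehicle control.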
# [14] = NCI Yeast Anticancer Drug Screen. Data for the rad18 strain (AID 177); details: S. cerevisiae rad18 mutant growth inhibition, stronger effect = higher value
# Method in brief: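 DNA-repair-defective yeast; compound treatment; growth inhibition scored against vehicle.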
# [15] = at 5.0 µM (retest, dose inferred, filed as 0.5)
# [16] = at 50.0 µM (retest, dose inferred, filed as 5.0)
compound,measurement,setting,value
COc1ccc(C(=O)C(CN(C)C)CN(C)C)cc1,growth inhibition,[1]; at 1.2 µM,-14% (inactive)
same,growth inhibition,[1]; at 3.7 µM,30% (inactive)
same,growth inhibition,[1]; at 11.0 µM,30% (inactive)
same,growth inhibition,[1]; at 33.0 µM,29% (inactive)
same,growth inhibition,[1]; at 100.0 µM,48% (inactive)
same,growth inhibition,[2]; at 1.2 µM,-5% (inactive)
same,growth inhibition,[2]; at 3.7 µM,-1% (inactive)
same,growth inhibition,[2]; at 11.0 µM,-4% (inactive)
same,growth inhibition,[2]; at 33.0 µM,3% (inactive)
same,growth inhibition,[2]; at 100.0 µM,40% (inactive)
same,growth inhibition,[3]; at 1.2 µM,10% (inactive)
same,growth inhibition,[3]; at 3.7 µM,19% (inactive)
same,growth inhibition,[3]; at 11.0 µM,9% (inactive)
same,growth inhibition,[3]; at 33.0 µM,13% (inactive)
same,growth inhibition,[3]; at 100.0 µM,17% (inactive)
same,growth inhibition,[4]; at 1.2 µM,-26% (inactive)
same,growth inhibition,[4]; at 3.7 µM,-12% (inactive)
same,growth inhibition,[4]; at 11.0 µM,-8% (inactive)
same,growth inhibition,[4]; at 33.0 µM,11% (inactive)
same,growth inhibition,[4]; at 100.0 µM,77% (active)
same,growth inhibition,[5]; at 1.2 µM,7% (inactive)
same,growth inhibition,[5]; at 3.7 µM,-1% (inactive)
same,growth inhibition,[5]; [15],26% (inactive) and 8% (inactive)
same,growth inhibition,[5]; at 11.0 µM,-2% (inactive)
same,growth inhibition,[5]; at 33.0 µM,11% (inactive)
same,growth inhibition,[5]; [16],52% (inactive) and 35% (inactive)
same,growth inhibition,[5]; at 50.0 µM,35.8% (inactive) and 45.3% (inactive)
same,growth inhibition,[5]; at 100.0 µM,51% (inactive)
same,growth inhibition,[6]; at 1.2 µM,-20% (inactive)
same,growth inhibition,[6]; at 3.7 µM,-9% (inactive)
same,growth inhibition,[6]; [15],14% (inactive) and 1% (inactive)
same,growth inhibition,[6]; at 11.0 µM,-4% (inactive)
same,growth inhibition,[6]; at 33.0 µM,9% (inactive)
same,growth inhibition,[6]; [16],63% (inactive) and 41% (inactive)
same,growth inhibition,[6]; at 50.0 µM,74.2% (active) and 75.8% (active)
same,growth inhibition,[6]; at 100.0 µM,68% (inactive)
same,growth inhibition,[7]; [15],34% (inactive) and 14% (inactive)
same,growth inhibition,[7]; [16],59% (inactive) and 35% (inactive)
same,growth inhibition,[7]; at 50.0 µM,32.8% (inactive) and 61.8% (inactive)
same,growth inhibition,[8]; at 1.2 µM,15% (inactive)
same,growth inhibition,[8]; at 3.7 µM,12% (inactive)
same,growth inhibition,[8]; at 11.0 µM,6% (inactive)
same,growth inhibition,[8]; at 33.0 µM,33% (inactive)
same,growth inhibition,[8]; at 100.0 µM,46% (inactive)
same,growth inhibition,[9]; [15],11% (inactive) and 20% (inactive)
same,growth inhibition,[9]; [16],31% (inactive) and 36% (inactive)
same,growth inhibition,[9]; at 50.0 µM,21.6% (inactive) and 30.7% (inactive)
same,growth inhibition,[10]; at 1.2 µM,-18% (inactive)
same,growth inhibition,[10]; at 3.7 µM,-5% (inactive)
same,growth inhibition,[10]; [15],21% (inactive) and 19% (inactive)
same,growth inhibition,[10]; at 11.0 µM,-2% (inactive)
same,growth inhibition,[10]; at 33.0 µM,11% (inactive)
same,growth inhibition,[10]; [16],51% (inactive) and 33% (inactive)
same,growth inhibition,[10]; at 50.0 µM,0.15% (inactive) and 75.1% (active)
same,growth inhibition,[10]; at 100.0 µM,74% (active)
same,growth inhibition,[11]; at 1.2 µM,12% (inactive)
same,growth inhibition,[11]; at 3.7 µM,1% (inactive)
same,growth inhibition,[11]; at 11.0 µM,4% (inactive)
same,growth inhibition,[11]; at 33.0 µM,36% (inactive)
same,growth inhibition,[11]; at 100.0 µM,79% (active)
same,growth inhibition,[12]; at 1.2 µM,-32% (inactive)
same,growth inhibition,[12]; at 3.7 µM,-15% (inactive)
same,growth inhibition,[12]; at 11.0 µM,-13% (inactive)
same,growth inhibition,[12]; at 33.0 µM,4% (inactive)
same,growth inhibition,[12]; at 100.0 µM,74% (active)
same,growth inhibition,[13]; at 1.2 µM,-7% (inactive)
same,growth inhibition,[13]; at 3.7 µM,29% (inactive)
same,growth inhibition,[13]; at 11.0 µM,26% (inactive)
same,growth inhibition,[13]; at 33.0 µM,32% (inactive)
same,growth inhibition,[13]; at 100.0 µM,78% (active)
same,growth inhibition,[14]; at 1.2 µM,-3% (inactive)
same,growth inhibition,[14]; at 3.7 µM,-8% (inactive)
same,growth inhibition,[14]; at 11.0 µM,-23% (inactive)
same,growth inhibition,[14]; at 33.0 µM,-3% (inactive)
same,growth inhibition,[14]; at 100.0 µM,66% (inactive)
